Results reported in PubChem BioAssay (Tox21).
Records with an inconclusive call do not appear. Values without a mark were called inactive. Activity calls are given as the source filed them. The call rests on the fitted dose curve; in most records, active means well fitted inhibition curve with a large enough effect in the repeat runs; inconclusive means weak or mixed curves; inactive means flat fitted curve, though single readings scatter.

Assay: qHTS assay to identify small molecule HDAC inhibitors (AID 1259364); further: nearly all actives have a fitted effect of over 45% in size; on activity change, negative = inhibition: top concentration of the series differs between compounds
Details: HCT-116 HDAC-Glo I/II luminescence, 2 h; series mostly up to 92.4 µM; activity change, negative = inhibition: at the top concentration
Description: U.S. Tox21 Program National Center for Advancing Translational Sciences [NCATS] NIH Chemical Genomics Center [NCGC] U.S. Environmental Protection Agency [EPA] National Institutes of Environmental Health Sciences [NIEHS] National Toxicology Program [NTP] U.S. Food and Drug Administration [FDA] Tox21 Assay Overview: Histone deacetylases (HDACs) are a group of epigenetic enzymes that regulate gene expression by histone deacetylation. HDACs are capable of introducing epigenetic modifications and such aberrations contribute to the onset and progression of several human diseases, thus making HDACs a popular therapeutic target. For identifying endogenous class I/II HDAC inhibitors a homogenous, luminogenic HDAC I/II cell based assay was used to measure the relative activity of class I and II HDACs from cells. Wild type HCT-116 cells were used to screen Tox21 libraries for identifying class I/II HDAC inhibitors.
Tox21 Assay Protocol Summary: HCT-116 cells were dispensed at 1,500 per well in 5uL of culture medium into white solid bottom 1536-well plates (Greiner Bio-One, Monroe, NC) using a Multidrop Combi (Thermo Scientific, Waltham, MA) dispenser. The assay plates were incubated at 37 C and 5% CO2 for an overnight, and then 23nL of compounds dissolved in DMSO and positive control were transferred using a Pintool station (Wako, San Diego, CA). The assay plates were incubated at 37C and 5% CO2 for 2hr. After compound treatment, 4uL of HDAC-Glo reagent (Promega Corporation, Madison, WI) was added to each well of the assay plates using Flying Reagent Dispenser (FRD, Aurora Discovery, San Diego, CA) and incubated the assay plates at room temperature for 30min. The luminescence signal was quantified using a ViewLux plate reader (Perkin Elmer, Shelton, CT).
On the % scale 0 is the no-effect control and ±100 the full control effect; potency means the concentration at half of the fitted maximal effect.

Row | SMILES | activity change, negative = inhibition | Potency
1 | CCC(C)(C)C | -1% | 
2 | O=C(O)CCC(=O)Nc1ccc(S(=O)(=O)Nc2nccs2)cc1 | -1.58% [at 42.5 µM] | 
3 | CC(C)(C)OC=O | 9.67% | 
4 | CC(C)(Sc1cc(C(C)(C)C)c(O)c(C(C)(C)C)c1)Sc1cc(C(C)(C)C)c(O)c(C(C)(C)C)c1 | -4.43% [at 42.5 µM] | 
5 | Cc1nnc(C(=O)NC(C)(C)c2nc(C(=O)NCc3ccc(F)cc3)c(O)c(=O)n2C)o1 | 0.295% [at 42.5 µM] | 
6 | CC(C)C[P+](C)(CC(C)C)CC(C)C | 0.873% | 
7 | O=C(O)/C=C(\CC(=O)O)C(=O)O | -0.182% [at 42.5 µM] | 
8 | CC(C)c1cc(C(C)C)cc(C(C)C)c1 | 1.96% | 
9 | O=C1CCCc2c(O)cccc21 | 0.102% [at 42.5 µM] | 
10 | OCCC(F)(F)C(F)(F)C(F)(F)C(F)(F)C(F)(F)C(F)(F)F | -2.07% | 
11 | Nc1cc(S(=O)(=O)O)ccc1O | -5.47% | 
12 | CC(C)(C)c1ccc(N)cc1 | -1.13% | 
13 | CCCOc1ccc(C(=O)OCCN(CC)CC)cc1N | -4.28% [at 42.5 µM] | 
14 | N=C(N)S(=O)O | 3.84% | 
15 | Cc1ccc(NC(N)=O)cc1 | -10.8% | 
16 | O=S(=O)(O)CC(O)CCl (stereo not given) | -2.66% | 
17 | CCOC(=O)[C@H](CCc1ccccc1)N[C@H]1CS[C@H](c2cccs2)CN(CC(=O)O)C1=O | 16.5% [at 42.5 µM] | 
18 | N=C(N)N | 1.23% [at 42.5 µM] | 
19 | CC(C)C(=O)Nc1cccc(C2CN3CCSC3=N2)c1 (stereo not given) | -0.0107% [at 42.5 µM] | 
20 | O=P(O)(O)C(O)(Cc1cccnc1)P(=O)(O)O | 7.73% [at 42.5 µM] | 

Row | SMILES | activity change, negative = inhibition | Potency
21 | CCCCCCCCCCCCCC(=O)OCC | -3.02% | 
22 | CCCCCCCCCCCCCCCCN(C)C | 2.04% [at 8.39 µM] | 
23 | C/C(=N\O)c1ccc(OCC(=O)N2CCCCC2)cc1 |  | 8.41 µM (active)
24 | CC(=O)SC[C@@H](C)C(=O)N1CCC[C@H]1C(=O)N[C@@H](Cc1ccccc1)C(=O)O | -1.31% [at 42.5 µM] | 
25 | Cc1ccc2cccnc2c1 | 0.171% | 
26 | Cc1cc(N)no1 | 0.287% | 
27 | O=C(OOC(=O)c1ccccc1)c1ccccc1 | -20.8% [at 42.5 µM] | 
28 | CCCCCCCOC(C)=O | 3.1% | 
29 | C[C@@H]1CCC[C@H](C)N1CCCC(O)(c1ccccc1)c1ccccn1 (stereo not given in full) | 8.72% [at 42.5 µM] | 
30 | CCN(CC)CC(=O)Oc1ccc(NC(C)=O)cc1 | 4.26% [at 42.5 µM] | 
31 | CCCCCCCCCCCC(C)=O | -1.11% | 
32 | C=CC(=O)CC | 3.89% | 
33 | C=CC(=O)OCCOCCOCC | -4.02% | 
34 | C=CCn1cc[n+](C)c1 | -6.07% | 
35 | CC1(C)C(=O)C(C)(C)C1=O | 7.19% | 
36 | CCCCN1C(=O)c2ccccc2C1=O | -23.6% | 
37 | CN(C)c1cc(NC(=O)CNC(C)(C)C)c(O)c2c1C[C@H]1C[C@H]3[C@H](N(C)C)C(=O)C(C(N)=O)=C(O)[C@@]3(O)C(=O)C1=C2O | -5.18% [at 42.5 µM] | 
38 | CC(=O)Nc1ccc(S(=O)(=O)Nc2cc(C)on2)cc1 | -1.07% [at 42.5 µM] | 
39 | CNC(C)=O | -4.6% | 
40 | C[C@@H]1NC(=O)[C@@H](N)CNC(=O)[C@H](C2CCNC(N)=N2)NC(=O)/C(=C/NC(N)=O)NC(=O)[C@H](CNC(=O)C[C@@H](N)CCCN)NC1=O (stereo not given in full) | -0.0991% [at 0.349 µM] | 
